# From PubChem
# PLK1 PBD inh: Plk1 (human) PBD binding inhibition | P53350 | Plk1 PBD phosphopeptide binding, fluorescence polarization | inhibition, %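 (tested at about 20 µM)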 | 97,000 compounds, 0.13% hits | AID 693; in the data active = inhibition above about 34%, passing the limit was not always enough
# Target sequence (P53350 whole entry, looked up): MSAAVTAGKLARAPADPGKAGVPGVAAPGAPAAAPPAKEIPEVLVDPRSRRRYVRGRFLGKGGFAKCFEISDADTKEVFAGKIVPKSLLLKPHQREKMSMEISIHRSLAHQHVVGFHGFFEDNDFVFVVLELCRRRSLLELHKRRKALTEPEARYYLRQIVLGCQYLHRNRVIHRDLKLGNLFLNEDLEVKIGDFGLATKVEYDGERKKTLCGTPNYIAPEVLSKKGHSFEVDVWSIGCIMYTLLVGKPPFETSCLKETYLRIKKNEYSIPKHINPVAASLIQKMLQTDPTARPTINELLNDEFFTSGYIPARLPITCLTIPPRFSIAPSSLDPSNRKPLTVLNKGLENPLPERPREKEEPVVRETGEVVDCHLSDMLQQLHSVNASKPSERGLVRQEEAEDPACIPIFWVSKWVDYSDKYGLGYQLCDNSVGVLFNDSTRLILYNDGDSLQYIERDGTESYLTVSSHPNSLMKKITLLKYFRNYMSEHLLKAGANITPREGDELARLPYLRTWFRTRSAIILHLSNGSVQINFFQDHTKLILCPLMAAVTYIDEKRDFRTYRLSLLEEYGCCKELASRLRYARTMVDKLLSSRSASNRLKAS
# HUVEC tox IL1B: HUVEC cytotoxicity counter-screen, IL-1B stimulated; 94,000 compounds, 0.41% hits; cell count reduction, % at 2 µM; HUVEC cell count loss, Hoechst imaging; AID 845;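 active = cell count reduction more than 3 SD above the screen-wide mean, cut at about 70% in these data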;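 note: normalized per plate to untreated control cells as the no-loss baseline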
# PLK1 inh: blocks human PLK1 kinase activity; P53350; recombinant PLK1 kinase, TR-FRET peptide phosphorylation; inhibition, % at 10 µM; 97,000 compounds, 0.53% hits; AID 619;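 active = inhibition of 50% or more in the single-concentration screen; inactive = inhibition below 50%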;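 note: 0% = DMSO max control and 100% = H-89 dihydrochloride min control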
# PTK2B oligo ant: blocks oligomerization of human Pyk2 in cells; Q293 cells, Pyk2 FERM NanoBiT luminescence; stronger effect = lower value; z-score (the deposit names both 25 µM and 10 µM); 99,000 compounds, 0.83% hits;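 active = Z-score of -3 or lower, scaled per plate to the spread of control and sample wells; inactive = z-score above -3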;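 note: negative z-score means lost luminescence so less FERM oligomerization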
# IL1B NFkB pot: enhances IL-1B driven NFkB nuclear translocation. activation, % at 2 µM. AID 819. 94,000 compounds, 0.3% hits. HUVEC IL-1B NFkB p65 nuclear translocation imaging;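 active = activation above 40%, about the mean plus 3 SD, also judged a hit on visual image review; inconclusive = activation above 40% but not a hit on visual review; inactive = activation not above 40% and no visual hit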;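 note: percent activation is computed from the nuclear over cytoplasmic p65 intensity ratio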
# NFkB transloc inh: blocks IL-1B driven NFkB nuclear translocation in HUVEC cells; HUVEC IL-1B NFkB p65 nuclear translocation imaging; inhibition, % at 2 µM; 94,000 compounds, 0.43% hits; AID 796;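 active = inhibition above about 30% together with a positive call from visual inspection of the well image, limit read from the data; inconclusive = inhibition above a set limit but visual check negative; inactive = inhibition not above a set limit, visual check negative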;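 note: nuclear over cytoplasmic p65 intensity ratio measured by imaging; 0% = IL-1B stimulated DMSO wells and 100% = unstimulated DMSO wells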
# An asterisk follows results filed as active; ? = inconclusive; · = no result shown. Compounds with a hit are over-represented: about 2.2% of the library has one in this group of screens.
SMILES,PLK1 PBD inh,HUVEC tox IL1B,PLK1 inh,PTK2B oligo ant,IL1B NFkB pot,NFkB transloc inh
c1ccc(-c2nc(NCc3cccnc3)c3ccccc3n2)cc1,-17.8,-47.0,-7.1,-3.67*,4.8,-4.8
CCOC(=O)C1=C(N)Oc2ccc3ccccc3c2C1c1cccnc1 (configuration not stated),-10.9,31.1,-14.6,-3.15*,-14.7,14.7
CC(C)(CSc1nncn1N)NS(=O)(=O)c1ccc(Cl)cc1,-0.5,-20.0,-4.5,0.02,8.3,-8.3
CCOc1ccc(N(CC(=O)NC2CCCC2)C(=O)CSc2nnc(COc3ccccc3)o2)cc1,-9.2,4.1,-11.6,-0.22,-9.1,9.1
CCOc1cc(NC(=O)C2CC2)c(OCC)cc1NC(=O)c1ccccn1,22.9,1.4,-6.0,-3.23*,?,-47.5
Clc1ccccc1N/N=C/c1ccc2c(c1)OCO2,·,·,·,0.15,·,·
O=C(c1ccc2c(c1)OCO2)N(Cc1ccco1)C1(C(=O)NC2CCCCC2)CCCCC1,39.0,4.2,-12.2,-1.35,18.7,-18.7
Cc1sc(-c2ccncc2)nc1OC(=O)c1ccccc1,-41.7,-6.0,12.8,0.33,-1.8,1.8
NC(=O)N1CCN(C(=O)c2ccco2)CC1,-8.3,84.3*,-8.2,0.68,-31.3,31.3*
COc1ccc(Oc2cn[nH]c2-c2ccc(O)cc2O)cc1,20.3,-8.8,12.9,-3.55*,14.8,-14.8
CCCCNC(=O)Cc1coc2ccc3ccccc3c12,-4.0,-5.2,-4.3,-1.05,11.2,-11.2
Cc1noc(C)c1COc1ccc(C(=O)OCC(=O)Nc2ccc3ccccc3c2)cc1,-7.0,92.4*,-5.7,0.13,4.0,-4.0
CCCN1C(=O)/C(=C/C=C2\N(CC)c3ccccc3C2(C)C)SC1=S,-223.7,-16.5,-21.3,-3.03*,5.0,-5.0
CCc1cc2c(=O)c(-c3cscn3)coc2c(CN(C)C)c1O,-0.6,-2.4,-12.1,-3.36*,13.9,-13.9
COc1ccc(N=Nc2nc3cc(Br)c(Br)cc3n2C)c(OC)c1,·,·,·,0.19,·,·
O=C(NC1CC1)c1c[nH]c2ccc(S(=O)(=O)Nc3cccc(C(F)(F)F)c3)cc2c1=O,0.6,90.9*,0.1,-1.86,2.5,-2.5
CCn1nc(NC(=O)c2ccccn2)c2cc3cccc(C)c3nc21,3.4,-13.6,-18.1,-0.81,50.7*,-50.7
On1onc2c3cc(-c4ccccc4)nc3ccc21,1.4,35.4,4.4,-2.77,-0.8,0.8
CC(=O)NS(=O)(=O)c1ccc(NC(=O)COc2ccc(C(=O)c3ccccc3)cc2)cc1,·,·,·,1.33,·,·
CN(C)CCCNc1ncnc2c1cnn2-c1ccccc1,22.9,-8.6,66.7*,·,5.6,-5.6
COc1cccc(Nc2nnc(SCc3cc([N+](=O)[O-])cc4c3OCOC4)s2)c1,5.6,-21.4,-12.5,-3.26*,25.6,-25.6
Cc1cc2ccccc2n1CCNC(=O)c1cccs1,10.3,37.0,-6.5,·,-59.1,59.1*
O=C(c1ccncc1)N1CCN(C(=O)c2ccco2)CC1,14.8,-24.4,-3.9,0.85,0.0,0.0
CN1C=CC2=C(C#N)C(N)C(C#N)(C#N)[C@H](c3ccccc3)[C@H]2C1 (some centres not stated),-10.9,-11.0,-6.6,0.78,5.2,-5.2
CCOc1ccc(NC(=O)CC2C(=O)N(c3ccccc3)C(=O)N2CCc2cccs2)cc1 (configuration not stated),·,·,·,-1.03,·,·
SMILES,PLK1 PBD inh,HUVEC tox IL1B,PLK1 inh,PTK2B oligo ant,IL1B NFkB pot,NFkB transloc inh
Cc1ccc(C(=O)N2CCN(C3c4cccc5cccc(c45)C3NS(=O)(=O)c3ccccc3)CC2)cc1 (configuration not stated),-29.5,-10.4,-3.9,-0.99,-7.8,7.8
COc1ccc(OC)c(NC(=O)Nc2ccccc2C)c1,13.4,-38.6,2.7,-0.15,12.4,-12.4
Cc1nn(-c2cc(N3CCCCC3)ccc2[N+](=O)[O-])c(=O)c2ccccc12,22.0,-21.8,-8.9,-3.76*,8.0,-8.0
CCOc1ccc(/C(O)=C2/C(=O)C(=O)N(c3nc(C)c(C)s3)C2c2ccco2)cc1 (configuration not stated),12.0,19.0,-5.9,0.38,-45.9,45.9*
Cc1ccc(C)c(N2CCN(C(=O)CNS(=O)(=O)c3cccs3)CC2)c1,21.3,·,-0.4,0.69,·,·
CCCc1c(O)nc(SCCN(CC)CC)[nH]c1=O,-23.5,89.4*,-6.3,-0.93,-32.2,32.3*
Cc1ccc(N2CC(C(=O)Nc3nccs3)CC2=O)cc1Cl (configuration not stated),-26.3,9.1,11.1,-0.63,-2.5,-4.1
Cc1ccc(S(=O)(=O)NCc2ccc(C(=O)N(C)CCC#N)cc2)cc1,-0.4,-60.6,-8.2,1.6,-2.3,2.3
CCCCOC(=O)c1ccc(NC(=O)COC(=O)CSc2nc(C)cc(C)n2)cc1,·,·,·,0.4,·,·
CCOC(=O)c1cccc(NC(=O)Nc2cc(OC)ccc2OC)c1,-6.8,-7.9,-9.5,-3.38*,-4.8,4.8
CCOC(=O)c1c(NC(=O)COC)sc(C)c1C,29.0,-25.1,-10.5,1.05,49.3*,-49.3
C1CCC(C23CC4CC(CC(C4)C2)C3)NC1 (configuration not stated),-13.1,-31.8,-15.4,0.67,13.9,-13.9
COc1ccc(CN(C(=O)c2ccco2)c2ccccc2)cc1,-4.7,10.4,-8.4,-1.54,-12.1,12.1
C=C(C)COc1ccc(-c2[nH]ncc2Oc2ccccc2OCC)c(O)c1,13.1,24.7,-0.4,1.11,-11.9,11.9
COc1ccc(C(=O)N=c2sc3c(C)ccc(OC)c3n2C)cc1,21.7,3.0,-111.3,·,-9.4,9.4
CCOC(=O)CSc1nc(C2CC2)cc(-c2ccc(F)cc2)c1C#N,-39.6,-46.5,-4.5,-3.27*,1.1,-1.1
CCN(CC)S(=O)(=O)c1ccc(C)c(NC(=O)COC(=O)c2ccc(C)c(S(=O)(=O)N3CCOCC3)c2)c1,-12.8,-31.1,-6.3,0.28,4.5,-4.5
CC(C)OCCCNc1ncnc2c1cnn2-c1ccccc1,-11.7,-11.3,2.1,-1.1,-1.2,1.2
CC1CC(C)(C)CC2(C1)NC(=O)N(CC(=O)NCC(c1ccco1)N1CCCCC1)C2=O (configuration not stated),-14.3,7.7,-1.5,-0.46,-34.9,34.9*
COC(=O)c1cn(NC(=O)/C=C/c2ccc(OC)c(OC)c2)c(=O)c2ccccc12,·,·,·,0.92,·,·
O=C(OCc1ccc(Cl)cc1Cl)c1ccncc1,-5.3,-24.3,-5.0,-0.02,126.3*,-126.3
CCN(CC)S(=O)(=O)c1ccc2c(c1)nc(SCc1nc3ccsc3c(=O)[nH]1)n2CC,25.4,-34.5,9.6,-1.67,-1.0,1.0
C/C(N)=C(/C#N)C(=O)COC(=O)c1ccc(C)c(S(=O)(=O)N2CCCCC2)c1,-26.9,0.3,-8.8,-1.11,42.3*,-42.3
CC(=O)Nc1nc2nc(-c3ccccc3)cc(-c3ccccc3)n2n1,2.1,20.8,-12.8,-1.4,-2.0,2.0
